Laboratory results: PubChem BioAssay AID2685 (National Center for Advancing Translational Sciences (NCATS), 2010)
Hit rate of the full screen: of about 320,000 compounds, about 2,100 (0.66%) were called active. About 53% were inconclusive and are not listed. Calls follow the shape of the dose curve; as a rule, active = well fitted inhibition curve with a large enough effect in the signal ratio, with a control signal flat (not every such curve was filed as active); inconclusive = small, poorly fitted or top-dose-only effect, or effect the other way, or a change in a side signal; inactive = flat fitted curve, though single readings scatter; the % refers to the signal ratio. Only a selection was taken, and actives are over-represented in it overall.

assay: qHTS Assay for Lipid Storage Modulators in Drosophila S3 Cells; conditions: BODIPY lipid droplet fluorescence, 18-24 h, cells fed with added oleic acid; cell number change: measured here: cell count max response; series mostly up to 46.1 µM;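 as to cell number change: cells counted by Cell Tracker Red CMTPX staining in the red channel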
Procedure, shortened: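 Drosophila S3 cells got compounds at several concentrations plus oleic acid (400 uM solution). Laser-scanning cytometry with 488 nm excitation read lipid droplets at 500-530 nm and cells at 575-640 nm. Percent activity was relative to 20 uM Triacsin C.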
Potency is read from the fitted curve at half-maximal effect.

| Compound | Potency | cell number change |
| --- | --- | --- |
| Cc1ccc(C)c(N(CC(=O)NC2CCCCC2)C(=O)c2csnn2)c1 | inactive | 7.08% |
| Cn1cnnc1SCC(=O)Nc1ccc(F)cc1F | inactive | -0.713% |
| O=C(c1cccc([N+](=O)[O-])c1)N(c1ccccn1)c1ccccn1 | inactive | 2.68% |
| CN(C)c1ccc(C(=O)/C=C/c2cccnc2)cc1 | inactive | -3.58% |
| Cc1cc(C(=O)NC2CCCc3c2cnn3-c2cccc(C)c2C)n(C)n1 (stereo unspecified) | 0.92 µM (active) | 5.94% |
| O=C(NCc1ccccc1)C1CCCN1C(=O)Nc1ccccc1[N+](=O)[O-] (stereo unspecified) | 0.731 µM (active) | 14.7% |
| COC(=O)Cc1cc(=O)n2[nH]c(C)c(-c3ccccc3)c2n1 | inactive | -1.66% |
| COc1ccc(N(CC(=O)Nc2ccc(OC)cc2OC)S(=O)(=O)c2ccccc2)cc1 | inactive | -4.04% |
| CC(=O)c1cccc(NC(=O)c2ccc(C(=O)Nc3cccc(C(C)=O)c3)nc2)c1 | inactive | 0.877% |
| CCc1cc(=O)oc2cc(C)cc(OC(C)C(=O)NC3CC(C)(C)NC(C)(C)C3)c12 (stereo unspecified) | inactive | 17.3% |
| COc1ccc(CCNC(=O)CN(Cc2ccc(Cl)cc2)S(C)(=O)=O)cc1 | inactive | -16.1% |
| Cc1cc2ncn(-c3ncnc4sc5c(c34)CCCC5)c2cc1C | inactive | 8.27% |
| COc1ccccc1NC(=O)C1CCCN(c2ncnc3c2nc2n3CCCCC2)C1 (stereo unspecified) | inactive | -12.6% |
| COc1ccccc1NS(=O)(=O)c1ccc(C(=O)NCC(c2ccccc2OC)N(C)C)cc1 (stereo unspecified) | inactive | 13% |
| Cc1c(CNCCc2ccc(Cl)cc2)c(C(=O)O)c(C)n1Cc1ccccc1 | inactive | – |
| Nc1c(/C=C2/C=CC(=O)C(O)=C2)c(=O)nc2sc(CC(=O)N3CCCCC3)nn12 | inactive | -19.8% |
| CCc1nn(C(CC)C(=O)NCc2cccc(OC)c2)c(=O)c2cc3occc3n12 (stereo unspecified) | inactive | – |
| COc1cc(NC(=O)C2CC(c3c(F)cccc3Cl)=NO2)c(OC)cc1Cl (stereo unspecified) | inactive | -7.33% |
| O=C(CN1CCN(S(=O)(=O)c2ccc3ccccc3c2)CC1)Nc1ccc(N2CCOCC2)cc1 | inactive | -8.53% |

| Compound | Potency | cell number change |
| --- | --- | --- |
| Cc1ccccc1Nc1nccc(N(C)C)c1C#N | inactive | -17.6% |
| COc1ccc(C)cc1N1CC(C(=O)Nc2ccccc2N2CCCCC2)CC1=O (stereo unspecified) | 1.03 µM (active) | 3.68% |
| CCOC(=O)Cc1cc(=O)n2[nH]c(C)c(-c3ccc(Cl)cc3)c2n1 | inactive | -27.5% |
| CCn1cc([N+](=O)[O-])c(C(=O)N2CCOCC2)n1 | inactive | -13.3% |
| CCOC(=O)C1CCN(C(=O)Cn2cnc3sc(C)c(S(=O)(=O)N4CCOCC4)c3c2=O)CC1 | inactive | 1.25% |
| CCN(CC)CCNC(=O)c1ccccc1N | 23.1 µM (active) | -10.7% |
| Cc1sc2ncnc(SCC(=O)N3CCOCC3)c2c1C | inactive | -10.8% |
| COc1ccc(N2C(=O)C3CCCN3C2c2cccs2)cc1 (stereo unspecified) | 8.2 µM (active) | – |
| CC1CCCCC1NC(=O)c1ccc(S(=O)(=O)N2CCCC2)cc1 (stereo unspecified) | inactive | 25.1% |
| COCCN(C(=O)c1ccco1)c1nnc(-c2ccc(F)cc2)s1 | inactive | 4.04% |
| CCc1ccc(N2CC(C(=O)Nc3nc4ccc(S(C)(=O)=O)cc4s3)CC2=O)cc1 (stereo unspecified) | 2.31 µM (active) | -21.1% |
| O=C1[C@H](O)[C@@H](O)C(=O)N1Cc1ccccc1 | inactive | 24.4% |
| O=C(O)CCn1c2ccccc2c2nc3ccccc3nc21 | inactive | -11.8% |
| O=C(NCCO)c1ccccc1O | inactive | 26.5% |
| O=C(NCCN1CCOCC1)c1sc2ccccc2c1Cl | inactive | -1.8% |
| O=C(NC1CCCCC1)C1CCCN(S(=O)(=O)c2ccc(F)cc2)C1 (stereo unspecified) | inactive | 2.52% |
| CC(C)CSc1nc2c(c(=O)[nH]c(=O)n2C)n1CCc1ccccc1 | inactive | 0.065% |
| CCOC(=O)c1sc(=S)n(-c2ccccc2)c1N | inactive | -17.5% |
| O=C(O)c1ccc(NS(=O)(=O)c2cc(Cl)ccc2Cl)cc1 | inactive | 3.91% |

| Compound | Potency | cell number change |
| --- | --- | --- |
| O=C1c2ccccc2NC(c2cccc([N+](=O)[O-])c2)N1O (stereo unspecified) | inactive | 5.94% |
| Cc1ccc(S(=O)(=O)N2CCCN(S(=O)(=O)c3ccc(C)cc3)CC2)cc1 | inactive | -15.5% |
| CC(=O)COc1nc2c(c(-c3ccco3)c1C#N)CCc1ccccc1-2 | inactive | 7.55% |
| COc1cc2c(cc1OC)C(c1ccccc1)N(C(=O)c1cccc(S(C)(=O)=O)c1)CC2 (stereo unspecified) | inactive | 14.6% |
| COCCn1c(=O)[nH]c2cc(C(=O)NCCN3CCN(c4ccccc4F)CC3)ccc2c1=O | inactive | -8.35% |
| COc1ccc(CCNC(=O)c2ccc(=O)[nH]c2)cc1OC | inactive | 10.1% |
| O=C(NCc1ccc(F)cc1)c1cc2c(s1)CS(=O)(=O)C2 | inactive | -3.83% |
| Cc1ccc(OCC(=O)Nc2cccc(-c3nnc(-c4ccccc4)o3)c2)cc1 | inactive | 1.35% |
| Cc1cc(C)c(S(=O)(=O)Nc2ccccc2C(=O)N2CCOCC2)c(C)c1 | 25.9 µM (active) | -34.8% |
| COc1ccc(CNC(=O)CN(Cc2ccc(Cl)cc2)S(C)(=O)=O)cc1 | inactive | 15.2% |
| CC1=C(C(N)=O)C(c2cccs2)n2ncnc2N1 (stereo unspecified) | inactive | -0.857% |
| COC(=O)[C@@H](Cc1ccccc1)NC(=O)[C@H]1CCC(=O)N1C(=O)OCc1ccccc1 | 7.31 µM (active) | -26.7% |
| Cn1c(C(=O)OCC(=O)NCC2CCCO2)cc2sccc21 (stereo unspecified) | inactive | 0.161% |
| COc1ccccc1C(C)NC(=O)c1cc(=O)[nH]c2ccccc12 (stereo unspecified) | inactive | -5.13% |
| Cc1ccc(NS(=O)(=O)c2ccc3c(c2)N(C)CCO3)cc1 | inactive | 5.66% |
| CC(=O)C1=C(O)C(=O)N(CCO)C1c1ccccc1 (stereo unspecified) | inactive | 1.42% |
| CC(c1ccccc1)n1c(CCCO)nc2ccccc21 (stereo unspecified) | inactive | -13.2% |
| Cc1cc(C)c2nc(NC3=NCN(CCN4CCOCC4)CN3)nc(C)c2c1 | 25.9 µM (active) | 3.72% |
| Nc1ncc(-c2ccc([N+](=O)[O-])cc2)cn1 | inactive | 12.5% |
